Here are results for nine compounds from PubChem BioAssay.

Each structure is given as a SMILES string. Inconclusive results are not listed. The source made the active and inactive calls.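 Rule for the calls, unless noted: active = viability loss from added drug above about 55%, and viability with drug at most 40%, in both replicates (limit read from the data, passing the limit was not always enough); inconclusive = both conditions met in only one replicate; inactive = neither replicate meets both conditions.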

Assay [1] is described as follows: reducers of endogenous Her2 protein level, primary screen, SKBR3 breast tumor cells, AlphaScreen, ATP viability (AID 461;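 active = Her2 level under about 52% in both replicate screens, with viability over 70% of control, limit read from the data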;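 for Her2 level: lower value means less Her2 protein in the cells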;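 for viability: percent of carrier control wells set as 100% viability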). The conditions noted are these: 18-24 h, measured here: SKBR3 viability, ATP luminescence, at 10 µM. For orientation: In Alpha technology, singlet oxygen from a donor bead excites a nearby acceptor bead.
Assay [2] deals with Receptor tyrosine-protein kinase erbB-2 (Homo sapiens) (UniProt P04626). Described as above. The conditions noted are these: 18-24 h, at 10 µM, stronger effect = lower value.
A short description of assay [3]: SK-BR-3 cell growth inhibitors, pilot screen, 24 h, human (AID 572;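 active = viability at or below 10% of carrier control in both of two separate runs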;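 note: compound exposure lasted between 18 and 24 h rather than exactly 24 h; 100% = carrier-treated control wells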). The conditions noted are these: SK-BR-3 viability, CellTiter-Glo luminescence, at 10 µM, stronger effect = lower value.
The nature of assay [4]: HUVEC growth inhibition – cell-based, human, primary screen (AID 575;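 active = viability at or below 30% in both replicate assays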;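 note: 100% = median of untreated cell wells with 0.1% DMSO on each plate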). The conditions noted are these: HUVEC proliferation, CellTiter-Glo luminescence, 72 h; at 10 µM; stronger effect = lower value. A general note: Cellular ATP, detected with luciferase, serves as a proxy for viable cell number.
The nature of assay [5]: growth inhibitors of H69AR lung tumor, primary screen, human, duplicate replicates (AID 580;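 active = viability at or under a set limit in both replicates, limit being median viability minus 3 SD, cut at about 48% in these data, passing the limit was not always enough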;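 note: 100% = mean luminescence of untreated wells and 0% = no signal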). The conditions noted are these: H69AR lung tumor cells viability, ATP luminescence, 72 h; at 10 µM; stronger effect = lower value.
Assay [6] can be described thus: reversal of MRP1-mediated doxorubicin resistance, pilot screen, H69AR cells, doxorubicin co-treatment (AID 601). The conditions noted are these: CellTiter-Glo, 72 h, at 10 µM; for differential viability (reversal): stronger effect = higher value.
A short description of assay [7]: 384-well plate pilot, post-Golgi transport modulator project, inhibition of yeast transport mutant growth (AID 636; in the data active = inhibition above about 31%). The conditions noted are these: absorbance 615 nm, about 18 h, stronger effect = higher value.
Assay [8] can be described thus: growth suppression of yeast trafficking mutant, preliminary HTS, modulators of trafficking downstream of Golgi apparatus project, 1536-format plate, OD 615 nm (AID 637; in the data active = inhibition above about 30%). The conditions noted are these: yeast transport mutant growth, absorbance 615 nm, 18 h; stronger effect = higher value.
Assay [9] is described as follows: OD615 S. cerevisiae growth inhibition, permissive medium, pilot counter-assay, permissive growth control for S. cerevisiae lifespan shortening project (AID 705;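 active = growth inhibition above 25% in both replicates, a cutoff set 3 SD above the mean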). The conditions noted are these: OD615, 24 h, at 10 µM, stronger effect = higher value.
Assay [10] in a line: Restrictive medium S. cerevisiae growth inhibition, OD615, pilot screen of yeast lifespan reduction project, restrictive growth control (AID 706;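 active = growth inhibition above a set limit, 3 SD over mean compound inhibition, in both replicates, cut at about 43% in these data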;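 note: modified DeaD lifespan yeast strain shifted to restrictive glucose medium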). The conditions noted are these: OD615, 48 h, at 10 µM, stronger effect = higher value.
The nature of assay [11]: viability gain of MRP-1-high H69AR cells under doxorubicin, pilot screen, MRP-1 activator project, CellTiter-Glo, duplicate (AID 807;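 active = viability increase at or above a cutoff of the median across tested compounds plus 3 SD, cut at about 8.5% in these data, passing the limit was not always enough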;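 note: compound pretreatment 18-22 h then 72 h combined with doxorubicin; 0% = doxorubicin alone and 100% = vehicle without doxorubicin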). The conditions noted are these: H69AR viability with doxorubicin, CellTiter-Glo luminescence; at 10 µM; stronger effect = higher value.
The nature of assay [12]: growth suppression of beta-catenin knockout HCT116, pilot screen, human colon tumor cells (AID 823;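 active = cell viability at or below a set limit in both duplicate runs, the limit being the all-compound median minus 4 SD, cut at about 23% in these data, passing the limit was not always enough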;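 note: 0% = wells killed by 20 µM Hyamine and 100% = untreated DMSO cell wells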). The conditions noted are these: CellTiter-Glo, 60 h, at 10 µM, stronger effect = lower value.
Assay [13] in a line: growth suppression of PTEN-deleted HCT116, pilot screen, cell-based, HCT116 clonal line, CellTiter-Glo (AID 824;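 active = viability at or below 27.92% in each of two runs, the all-compound median minus 4 SD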;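 note: 0% = 20 µM Hyamine control and 100% = vehicle cell control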). The conditions noted are these: 60 h, at 10 µM, stronger effect = lower value.
Assay [14] in a line: inhibitors of the yeast RAM network, pilot screen, dse1pr::URA3 reporter, 5-FOA selection (AID 869;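 active = inhibition over a set limit, the all-compound mean plus 3 SD, in both replicate runs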;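 note: 0% = DMSO wells with no growth and 100% = 10 µM 1-NA-PP1 with full growth; RAM network block rescues cells from 5-FOA so hits raise OD615 growth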). The conditions noted are these: S. cerevisiae dse1pr::URA3 5-FOA growth, OD615, 2 d; at 10 µM; stronger effect = higher value; strain carries analog-sensitive mutant Cbk1 kinase.
A short description of assay [15]: RAM signaling pathway blockade in yeast – S. cerevisiae, Pdr1DBD-CYC8 efflux-inhibited sensitized strain, primary screen (AID 1298;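 active = RAM network inhibition above 8.4% in each of two replicates, 3 SD over the compound average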;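 note: 0% = DMSO untreated cells without growth and 100% = 10 µM 1-NA-PP1 full growth; higher means more yeast growth rescued from 5-FOA killing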). The conditions noted are these: S. cerevisiae cbk1-as DSE1-URA3 strain, 5-FOA growth OD615, 2 d; at 50 µM; stronger effect = higher value.
Setting [16] is: H69AR cells + 2 uM doxorubicin, measured here: viability with 2 uM doxorubicin, stronger effect = lower value.
The mark [17] stands for this setting: H69AR cells, compound alone cytotoxicity.

As usually defined, the viability is a read-out of living cells in per cent, often relative to untreated cells. For orientation: inhibition means the change of the read-out against control, counted positive when it falls.

Chain of Receptor tyrosine-protein kinase erbB-2 (Homo sapiens) (P04626 whole entry, looked up): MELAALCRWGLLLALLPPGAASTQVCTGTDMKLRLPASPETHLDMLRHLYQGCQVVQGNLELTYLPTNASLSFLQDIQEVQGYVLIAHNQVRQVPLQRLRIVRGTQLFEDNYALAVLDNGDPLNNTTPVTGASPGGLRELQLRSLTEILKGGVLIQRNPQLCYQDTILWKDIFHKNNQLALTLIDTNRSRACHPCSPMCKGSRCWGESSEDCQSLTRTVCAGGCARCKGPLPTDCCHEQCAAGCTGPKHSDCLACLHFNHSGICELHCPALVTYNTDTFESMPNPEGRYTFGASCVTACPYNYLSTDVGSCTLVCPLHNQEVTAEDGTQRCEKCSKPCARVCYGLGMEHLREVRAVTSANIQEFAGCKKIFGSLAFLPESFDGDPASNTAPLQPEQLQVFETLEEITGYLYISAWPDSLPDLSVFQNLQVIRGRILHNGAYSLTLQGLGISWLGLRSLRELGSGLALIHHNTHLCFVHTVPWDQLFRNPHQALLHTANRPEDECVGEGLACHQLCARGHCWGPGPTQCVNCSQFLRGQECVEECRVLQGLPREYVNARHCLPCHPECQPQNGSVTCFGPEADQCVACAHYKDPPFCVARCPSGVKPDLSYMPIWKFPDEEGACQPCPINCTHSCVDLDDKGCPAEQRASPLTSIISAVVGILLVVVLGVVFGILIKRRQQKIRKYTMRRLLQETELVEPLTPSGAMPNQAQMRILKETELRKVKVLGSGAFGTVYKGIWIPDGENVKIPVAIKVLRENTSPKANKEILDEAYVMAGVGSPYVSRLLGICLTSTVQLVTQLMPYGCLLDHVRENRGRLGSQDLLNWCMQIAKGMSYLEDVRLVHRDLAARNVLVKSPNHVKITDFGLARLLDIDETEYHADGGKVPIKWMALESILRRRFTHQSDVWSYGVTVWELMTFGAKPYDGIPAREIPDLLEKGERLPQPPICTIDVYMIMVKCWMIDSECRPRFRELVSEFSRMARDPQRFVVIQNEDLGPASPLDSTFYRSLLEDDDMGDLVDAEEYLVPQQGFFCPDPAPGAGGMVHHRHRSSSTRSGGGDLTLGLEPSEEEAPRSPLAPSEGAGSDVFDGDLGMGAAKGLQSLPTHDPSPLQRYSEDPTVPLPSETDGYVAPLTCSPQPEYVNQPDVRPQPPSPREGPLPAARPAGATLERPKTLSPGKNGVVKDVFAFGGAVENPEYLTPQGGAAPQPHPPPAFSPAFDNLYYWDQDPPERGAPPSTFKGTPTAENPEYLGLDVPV

Turning to `CC(C)OC(=O)c1ccc(OC(=O)c2cccnc2)cc1`, the viability is 91.5% in assay [1]; 91.5% (inactive) in assay [3]; 102% (inactive) in [4]; 106% (inactive) in assay [5]; 94.6% in assay [6] (setting [16]); 106% in assay [6] (setting [17]). In addition, the viability was 92.9% (inactive) in assay [12] and 91.3% (inactive) in assay [13]. The Her2 level in assay [2] was 100% (inactive). In addition, in assay [6] (H69AR cells + 2 uM doxorubicin), the differential viability (reversal) was 11.3% (inactive). In addition, the inhibition in assay [7] was 3.65% (inactive); in assay [8], -3.44% (inactive); in [14], 2.02% (inactive). Moreover, the growth inhibition in [9] was 2.51% (inactive); in [10] it was 12.6% (inactive). Besides, the viability increase in assay [11] is -2.98% (inactive). Moreover, the RAM network inhibition in [15] was 2.34% (inactive).
Consider `CN(C)c1cc(NC(=O)CN2CCOCC2)c2ccccc2n1`, for which the viability in assay [1] is 110%; in assay [3], 110% (inactive); in assay [4], 90.2% (inactive); in [5], 85.8% (inactive); in assay [6] (setting [16]) it was 85%; in assay [6] (setting [17]), 85.8%. The viability in assay [12] is 100% (inactive); in assay [13] it was 99.4% (inactive). Also, the Her2 level in assay [2] is 100% (inactive). In addition, the differential viability (reversal) in assay [6] (H69AR cells + 2 uM doxorubicin) was 0.73% (inactive). Also, the inhibition in assay [7] was -5.47% (inactive); in assay [8], 7.17% (inactive); in [14], -0.365% (inactive). Besides, the values for the growth inhibition in assay [9] and in assay [10] were -12.2% (inactive) and -11% (inactive), respectively. Moreover, the viability increase in [11] is -1.8% (inactive). Further, the RAM network inhibition in assay [15] is 0.06% (inactive).
With `CC(=O)Nc1cccc(Oc2nc(C)cc(C)c2C#N)c1`, the viability in [1] was 96.5%; in assay [3], 96.5% (inactive); in assay [4] it was 94.1% (inactive); in [5], 87.3% (inactive); in assay [6] (setting [16]) it was 91.7%; in assay [6] (setting [17]), 87.3%. For the same compound, the viability in assay [12] is 107% (inactive); in assay [13] it was 102% (inactive). In addition, the Her2 level in [2] is 106% (inactive). Also, the differential viability (reversal) in assay [6] (H69AR cells + 2 uM doxorubicin) was -4.33% (inactive). Moreover, the inhibition in [7] was -2% (inactive); in assay [8] it was 0.5% (inactive); in [14], 1.34% (inactive). In addition, the growth inhibition in [9] is -17.1% (inactive); in assay [10] it was -19.5% (inactive). Further, the viability increase in assay [11] was 2.21% (inactive). Also, the RAM network inhibition in assay [15] was 0.78% (inactive).
Take `COc1ccc(OC)c(C2=NOC(C(=O)Nc3c(C)n(C)n(-c4ccccc4)c3=O)C2)c1` (stereo not drawn): the viability is 88.5% in assay [1]; 88.5% (inactive) in assay [3]; 84.6% (inactive) in assay [4]; 95.3% (inactive) in assay [5]; 86.5% in assay [6] (setting [16]); 95.3% in assay [6] (setting [17]). Further, the viability is 99.4% (inactive) in [12] and 107% (inactive) in assay [13]. In assay [2], the Her2 level was 96% (inactive). Moreover, the differential viability (reversal) in [6] (H69AR cells + 2 uM doxorubicin) was 8.86% (inactive). Besides, the inhibition was -2.93% (inactive) in assay [7], -7.54% (inactive) in [8] and 0.74% (inactive) in assay [14]. Also, the figures for the growth inhibition in assay [9] and in [10] were -11.8% (inactive) and -24% (inactive), respectively. For the same compound, the viability increase in [11] was -0.56% (inactive). Also, the RAM network inhibition in assay [15] is 3.94% (inactive).
Regarding `COCCCNC(=O)Cn1cc2c(n1)CCC(C)C2` (stereo not drawn), the viability in [1] was 112%; in [3], 112% (inactive); in assay [4] it was 90.5% (inactive); in [5], 90.1% (inactive); in assay [6] (setting [16]) it was 91.8%; in assay [6] (setting [17]) it was 90.1%. The viability in [12] is 104% (inactive); in assay [13] it was 102% (inactive). For the same compound, the Her2 level in assay [2] was 100% (inactive). For the same compound, the differential viability (reversal) in assay [6] (H69AR cells + 2 uM doxorubicin) was -1.69% (inactive). The results for the inhibition in assay [7], in [8] and in [14] were 0% (inactive), 0.17% (inactive) and 1.82% (inactive), respectively. Further, the growth inhibition is -1.62% (inactive) in assay [9] and 5.27% (inactive) in assay [10]. Besides, the viability increase in assay [11] was 0.05% (inactive). Besides, the RAM network inhibition in assay [15] is -0.72% (inactive).
Take `CCOc1cccc(-c2nnc3n2N=C(c2cc(OC)ccc2OC)CS3)c1`: the viability in assay [1] was 104%; in assay [3], 104% (inactive); in assay [4], 42.4% (inactive); in assay [5], 13.5% (active); in assay [6] (setting [16]), 74.2%; in assay [6] (setting [17]), 13.5%. In addition, the values for the viability in assay [12] and in [13] were 19.4% (active) and 21.2% (active), respectively. For the same compound, in assay [2], the Her2 level is 83.5% (inactive). The differential viability (reversal) in [6] (H69AR cells + 2 uM doxorubicin) was -60.8% (inactive). In addition, the inhibition was -5.87% (inactive) in assay [7], 1.75% (inactive) in assay [8] and 1.96% (inactive) in assay [14]. The growth inhibition in assay [9] was 16.2% (inactive); in [10] it was 50.3% (active). Also, in assay [11], the viability increase was -3.98% (inactive). Also, the RAM network inhibition in [15] is 6.09% (inactive).
As to `CC1CCC(NC(=O)Cn2ncc3ccccc32)CC1` (stereo not drawn), the viability in assay [1] was 106%; in assay [3], 106% (inactive); in [4] it was 107% (inactive); in assay [5], 95.5% (inactive); in [6] (setting [16]) it was 87.6%; in assay [6] (setting [17]) it was 95.5%. For the same compound, the figures for the viability in assay [12] and in assay [13] were 97.9% (inactive) and 100% (inactive), respectively. For the same compound, the Her2 level in [2] was 108% (inactive). Moreover, the differential viability (reversal) in assay [6] (H69AR cells + 2 uM doxorubicin) was 7.93% (inactive). Besides, the inhibition in [7] is -3.47% (inactive); in assay [8] it was -8% (inactive); in [14], 1.21% (inactive). In addition, the growth inhibition in assay [9] was -9.46% (inactive); in [10] it was 1.29% (inactive). Also, the viability increase in [11] is -0.27% (inactive). Besides, the RAM network inhibition in assay [15] was 1.78% (inactive).
Turning to `Fc1cccc(Nc2ncnc3c2cnn3-c2ccccc2)c1`, the viability is 83.5% in assay [1]; 83.5% (inactive) in assay [3]; 54.9% (inactive) in assay [4]; 37.9% (active) in [5]; 69.5% in assay [6] (setting [16]); 37.9% in assay [6] (setting [17]). In addition, the viability in assay [12] was 71.5% (inactive); in [13], 70.2% (inactive). Moreover, the Her2 level in [2] is 70.5% (inactive). Besides, the differential viability (reversal) in [6] (H69AR cells + 2 uM doxorubicin) is -31.6% (inactive). In addition, the results for the inhibition in assay [7], in assay [8] and in [14] were 2.4% (inactive), -1.67% (inactive) and 0.315% (inactive), respectively. Also, the growth inhibition in assay [9] is -5.18% (inactive); in [10] it was -6.66% (inactive). The viability increase in [11] was -5.13% (inactive). In addition, the RAM network inhibition in assay [15] was 0.26% (inactive).
As to `Cc1cccc(OCc2nc(C#N)c(NCCN(C)C)o2)c1`, the viability in assay [1] is 97%; in assay [3], 97% (inactive); in assay [4] it was 79.7% (inactive); in [5] it was 84.8% (inactive); in [6] (setting [16]), 87.3%; in [6] (setting [17]), 84.8%. Further, the viability in assay [12] was 102% (inactive); in assay [13], 103% (inactive). In addition, the Her2 level in assay [2] was 81.5% (inactive). Further, in [6] (H69AR cells + 2 uM doxorubicin), the differential viability (reversal) was -2.44% (inactive). Moreover, the inhibition was -2.4% (inactive) in [7], -2.46% (inactive) in assay [8] and 0.445% (inactive) in assay [14]. Also, the growth inhibition was -4.31% (inactive) in assay [9] and 1.57% (inactive) in assay [10]. For the same compound, in [11], the viability increase is -3.62% (inactive). For the same compound, the RAM network inhibition in assay [15] was 3.81% (inactive).
